# Assay outcomes: PubChem, several laboratories
# Exocytosis inh: lytic granule exocytosis inhibition | TALL-104 LAMP-1 surface exposure, flow cytometry; cells stimulated with thapsigargin and PMA | 360,000 compounds, 0.66% hits | inhibition, % at 10 µM;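 active means inhibition above about 55%, limit read from the data; inconclusive means no clear call, values can overlap the other calls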
# NadD inh: inhibitors of Staphylococcus aureus NadD; purified NadD enzyme, colorimetric absorbance read-out; inhibition, % at 20 µM; 360,000 compounds, 0.78% hits; in the data active means inhibition above about 26%
# GRK2 inh: inhibitors of human GRK2 displacing RNA aptamer; bead flow cytometry, FAM-aptamer displacement from GRK2; inhibition of aptamer binding, % at 10 µM; P25098; 330,000 compounds, 0.59% hits;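 active means inhibition of aptamer binding above 40%, roughly 3 SD of noise, on plates passing a quality check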;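 further: median bead fluorescence of bound FAM aptamer so fluorescent compounds give negative values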
# B2AR ag: human beta-2 adrenergic receptor agonism by FAP | Am2.2-beta2AR cells, FAP receptor internalization, flow cytometry | 340,000 compounds, 0.43% hits | response, % (no concentration beside the values) | AID 504454;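 active means response above a set limit, near 3 SD of response in nonfluorescent compounds, cut at about 42% in these data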
# Target sequence (P07550 whole entry, looked up): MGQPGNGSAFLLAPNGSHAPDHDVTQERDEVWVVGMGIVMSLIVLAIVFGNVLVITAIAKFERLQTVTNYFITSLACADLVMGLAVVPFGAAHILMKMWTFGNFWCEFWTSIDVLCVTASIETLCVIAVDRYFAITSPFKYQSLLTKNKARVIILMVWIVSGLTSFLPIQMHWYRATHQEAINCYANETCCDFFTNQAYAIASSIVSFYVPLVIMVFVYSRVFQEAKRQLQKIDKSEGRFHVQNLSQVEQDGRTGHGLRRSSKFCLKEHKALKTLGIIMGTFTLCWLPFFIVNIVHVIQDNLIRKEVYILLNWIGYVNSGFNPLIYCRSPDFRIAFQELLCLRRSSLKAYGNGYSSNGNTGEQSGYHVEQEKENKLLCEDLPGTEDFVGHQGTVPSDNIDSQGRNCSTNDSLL
# PP1 counter: blocks human PP1-alpha phosphatase, a PP5 counter-screen | P62136 | purified PP1alpha, OMFP fluorescence | inhibition, % at 6.7 µM | 320,000 compounds, 0.9% hits | AID 2235;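 active means inhibition above the mean inhibition of all tested compounds plus 3 SD, computed separately for each screening campaign, cut at about 15% in these data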
# GRK2 inh confirm: human GRK2 inhibition confirmation, cherry pick 1. aptamer displacement, % at 10 µM. shares compounds with GRK2 inh. 2,000 compounds, 4% hits. bead-bound GRK2, FAM-aptamer displacement, flow cytometry;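 active means aptamer displacement above 40%, near three times the noise of non-fluorescent compounds, on plates passing quality checks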;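 further: negative values mostly reflect intrinsic compound fluorescence rather than true enhancement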
# Aptamer quench SP: counter-screen for GRK2 aptamer inhibitors: fluorescent aptamer quenchers. fluorescence response (% of DMSO), % at 10 µM. 2,000 tested, under 10 active. Carboxyfluorescein RNA aptamer on beads, flow cytometry quenching; stronger effect = lower value. shares compounds with GRK2 inh;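 active means compounds that quench the bead-bound fluorescent RNA probe, cutting fluorescence to under half of the solvent control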;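 further: counterscreen run without GRK2 so only probe quenching by compound is measured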
# GRK2 confirm 2: confirmation of human GRK2 inhibitors binding RNA aptamer site | shares compounds with GRK2 inh | bead-bound GRK2, FAM-aptamer displacement, flow cytometry | inhibition of aptamer binding, % at 10 µM | 360 tested, under 10 active;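 active means inhibition of aptamer binding above 40%, about triple the noise seen with nonglowing compounds, on plates passing quality control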;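 further: negative values mostly come from compounds that fluoresce themselves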
# FAM quench SP: counter-screen for GRK2 binding hits: quenchers of fluorescent RNA aptamer | fluorescence response vs DMSO, % at 10 µM | 360 tested, under 10 active | shares compounds with GRK2 inh | carboxyfluorescein RNA aptamer beads, flow cytometry quenching; stronger effect = lower value;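 active means response vs DMSO under 50%, meaning signal dropped by over half, treated as fluorescence quencher; inconclusive means no clear call, values can overlap the other calls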;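 further: labelled aptamer on streptavidin beads without GRK2 as a quench counter-screen; 100% = bead fluorescence of DMSO wells and lower means quenching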
# Numbers without * were called inactive; u = inconclusive; x = not tested or not shown. Rows were chosen to be rich in hits. Some 2.9% of all compounds tested hit in one or more screens of this group.
SMILES,Exocytosis inh,NadD inh,GRK2 inh,B2AR ag,PP1 counter,GRK2 inh confirm,Aptamer quench SP,others
O=C(NNC(=O)c1ccccc1-n1cccc1)c1ccccc1,0.5,3.1,0.0,-0.7,1.0,x,x,
CC1=Nc2cccc3cccc(c23)N1,20.5,11.9,6.0,10.5,3.6,x,x,
O=C(CC[C@H]1O[C@@H](n2ccc(=O)[nH]c2=O)[C@H](O)[C@@H]1O)N[C@H](Cc1ccccc1)C(=O)NCc1cccs1,-4.2,-7.0,x,x,x,x,x,
Cc1ccc(CCSCC(=O)O)cn1,-1.5,-0.8,74.0*,2.8,-1.6,3.0,100.0,
CCN1C(=O)[C@H]2[C@H]3CN=C(SCc4ccc(Cl)cc4)N3[C@@](C)(C(=O)OC)[C@H]2C1=O,-2.0,2.7,0.0,5.6,x,x,x,
NC(c1csc(Nc2ccc(C(=O)c3ccccc3)cc2)n1)c1ccccc1Cl (centres undefined),21.9,20.3,x,x,x,x,x,
COc1ccccc1C(=O)Nc1c2c(nn1-c1ccc(Cl)cc1)CS(=O)(=O)C2,2.3,-1.4,44.0*,4.8,-3.1,x,x,GRK2 confirm 2=-17.7;FAM quench SP=101.0
Cc1cc(/C=C2\C(=N)N3N=C(C(C)C)SC3=NC2=O)c(C)n1Cc1ccccc1,-3.5,-6.4,0.0,7.9,2.3,x,x,
CC1=C(C(=O)OC(C)C)C(c2cccs2)n2ncnc2N1 (centres undefined),-1.6,-4.5,85.0*,-6.5,5.1,0.2,100.3,
COc1cc(OC)cc(-c2c(C#Cc3ccsc3)c3cc(-c4ccc5[nH]ccc5c4)ccc3n2C)c1,-1.4,24.7,3.0,-1.7,-1.5,x,x,
COc1ccccc1-n1cnnc1SCC(=O)N1CCN(C(=O)c2ccco2)CC1,0.8,-0.4,45.0*,-5.1,-1.3,0.6,99.3,
CCNc1ccc(S(=O)(=O)N(C)C)cc1[N+](=O)[O-],18.5,20.5,66.0*,0.1,-4.1,-3.3,96.6,
COc1ccccc1NC(=O)c1sc2nc(-c3ccco3)ccc2c1N,1.9,24.2,5.0,-4.3,10.0,x,x,
COc1ccc(-c2c(C)oc3cc(O)cc(O)c3c2=O)cc1OC,4.8,-1.8,50.0*,4.4,-0.2,0.8,101.5,
COc1cccc(NC(=O)C(C)NS(=O)(=O)c2ccc(Br)cc2)c1 (centres undefined),5.2,-1.8,41.0*,2.8,-0.7,x,x,GRK2 confirm 2=-10.1;FAM quench SP=99.0
COc1ccc(/C=C2\CCn3c2nc2cc(C(=O)O)ccc2c3=O)cc1,-1.1,-1.0,41.0*,-7.2,0.4,x,x,GRK2 confirm 2=0.2;FAM quench SP=99.0
CCCc1cc(=O)oc2cc(OC(C)C(=O)NCC3CCC(C(=O)O)CC3)c(Cl)cc12 (centres undefined),-2.0,0.4,2.0,1.9,1.3,x,x,
Cc1ccc(S(=O)(=O)N2CC(O)C2)cc1,-6.0,0.7,1.0,1.6,-4.2,x,x,
Cc1sc2ncnc(SCC(=O)c3ccc4c(c3)OCCO4)c2c1-c1ccccc1,-1.1,2.0,0.0,-0.2,5.5,x,x,
CCc1nc2ccc(C(=O)N(C)Cc3ccco3)cn2c1N(CC)C(=O)NCCc1ccccc1,5.8,4.8,x,x,x,x,x,
CCOc1ccc(/C=N/NC(=O)c2nnn(-c3nonc3N)c2CN2CCC(C)CC2)cc1,17.7,4.9,0.0,-6.2,3.4,x,x,
O=C(O)c1ccc(N2CCCC2=O)cc1,1.5,-6.4,52.0*,-5.8,-3.6,1.8,90.7,
O=C(NCc1cccs1)C1(S(=O)(=O)c2ccccc2)CC=CC1,-8.8,-3.3,0.0,-0.5,2.2,x,x,GRK2 confirm 2=6.0;FAM quench SP=97.0
Cc1oc(-c2ccc(Cl)cc2)nc1CN1CCCC(C(=O)NC2CC2)C1 (centres undefined),17.7,3.6,0.0,8.2,-2.3,x,x,
O=C(Nc1ccc(N2CCN(Cc3ccccc3)CC2)cc1)c1ccccc1[N+](=O)[O-],0.8,-2.3,0.0,0.4,-4.4,x,x,
SMILES,Exocytosis inh,NadD inh,GRK2 inh,B2AR ag,PP1 counter,GRK2 inh confirm,Aptamer quench SP,others
CC(C)C[C@H]1CNC(=S)N1CC1CCCN1C[C@H](Cc1ccc(O)cc1)N1C[C@H](Cc2ccccc2)N(CC2CCCCC2)C1=S (some centres undefined),11.9,27.9,x,4.7,x,x,x,
CC(=O)Nc1ccccc1NC(=O)c1cccc2ccccc12,u,7.8,0.0,-1.3,-0.2,x,x,
O=C(NN=Cc1cc(Cl)ccc1[N+](=O)[O-])c1ccco1,-15.9,0.5,x,-22.3,x,x,x,
O=C1C[C@@H]2c3c(cccc3CN1Cc1ccc(Br)cc1)C[C@@H](O)[C@H]2O,-0.5,-1.5,x,-6.8,x,x,x,
CC(=O)NCCN1C(=O)S/C(=C\c2cccs2)C1=O,-6.6,-5.0,79.0*,-2.4,-0.1,-1.9,101.3,
CC(NC(=O)c1ccncc1)C(c1cccs1)N1CCOCC1 (centres undefined),-3.0,-7.8,0.0,10.2,-3.1,x,x,
CCn1c(=S)sc2c(=O)n(CC(=O)Nc3ccccc3C(F)(F)F)c(C)nc21,-1.9,4.5,59.0*,-4.1,8.3,-11.8,97.5,
CC(C)(C)C1CCc2c(C(=O)NNC(=O)CCCC(=O)O)csc2C1 (centres undefined),1.4,2.0,97.0*,29.1,0.0,-4.8,100.4,
COc1ccc(C2c3c(-c4ccccc4O)n[nH]c3C(=O)N2CCc2ccc(OC)c(OC)c2)cc1 (centres undefined),0.9,15.1,0.0,3.1,7.4,x,x,
COc1ccccc1C(=O)Nc1c2c(nn1-c1ccc([N+](=O)[O-])cc1)CS(=O)(=O)C2,-6.6,2.7,0.0,1.4,-0.8,x,x,
Cc1nc(N2CCN(C(=O)c3ccco3)CC2)c2c3c(sc2n1)CCCC3,0.3,0.7,19.0,-4.6,0.6,-2.3,96.1,
COc1cccc(-c2cc(C(=O)Nc3ccc(OC)c(OC)c3)no2)c1,0.9,-5.2,98.0*,-1.1,-3.6,3.3,98.7,
CN(CC(=O)Nc1ccccc1)CC(=O)Nc1ccc(F)cc1,9.3,-4.7,0.0,3.8,0.5,x,x,
COc1ccc(-n2nc(C(=O)NCc3ccco3)c3c4ccccc4n(C)c3c2=O)cc1,0.2,-2.7,4.0,5.8,-4.8,x,x,
COc1ccc(CCCNC(=O)C2Cc3c(-c4cccc(C(C)=O)c4)ccnc3O2)cc1 (centres undefined),31.0,-0.9,x,x,x,x,x,
O=C(NCCc1c[nH]c2ccccc12)c1cccc(S(=O)(=O)Nc2ccccc2Cl)c1,2.0,-5.9,0.0,-5.4,3.9,x,x,
